Source: ChEMBL document CHEMBL4303122, “Identification of potential treatments for COVID-19 through artificial intelligence-enabled phenomic analysis of human cells infected with SARS-CoV-2” (2020)
The full ranking holds about 1,600 compounds; the median of “Hit score” is about 0.13, and the highest 2% start at about 0.46. The sample holds the highest values, similar compounds and a random draw of the others, so the mix is not that of the screen.

Test system: SARS-CoV-2
Assay: Antiviral activity against SARS-CoV-2 (USA-WA1/2020 strain) measured by imaging in HRCE cells at MOI 0.4 after 96 hrs (reported as hit score from 0-1 for on-disease vs off-disease activity: scores >0.6 considered hits)
Type: functional, Homo sapiens

Structure (SMILES) | Hit score
Cc1ccc(/C=C2\CNC/C(=C\c3ccc(C)cc3)C2=O)cc1.Cl | 0.05741
C#C[C@]1(O)CC[C@H]2[C@@H]3CCC4=CC(=O)CC[C@@H]4[C@H]3CC[C@@]21C [NORETHINDRONE] | 0.1388
CC(=O)O[C@]1(C(C)=O)CC[C@H]2[C@@H]3C=C(C)C4=CC(=O)CC[C@@H]4[C@H]3CC[C@@]21C [NOMEGESTROL ACETATE] | 0.2782
CC1=C(C)C(=O)C(CCCCCCCCCC[P+](c2ccccc2)(c2ccccc2)c2ccccc2)=CC1=O | 0.06177
O=[N+]([O-])/N=C1\NCCN1Cc1ccc(Cl)nc1 [IMIDACLOPRID] | 0.158
C[C@@H](O)[C@H]1C(=O)N2C(C(=O)O)=C([C@H]3CCCO3)S[C@H]12 [FAROPENEM] | 0.1823
CO/N=C(\C(=O)N[C@@H]1C(=O)N2C(C(=O)OCOC(=O)C(C)(C)C)=C(C)CS[C@H]12)c1csc(N)n1 | 0.2495
CO[C@H]1C[C@@H]2CC[C@@H](C)[C@@](O)(O2)C(=O)C(=O)N2CCCC[C@H]2C(=O)O[C@H]([C@H](C)C[C@@H]2CC[C@@H](OCCO)[C@H](OC)C2)CC(=O)[C@H](C)/C=C(\C)[C@@H](O)[C@@H](OC)C(=O)[C@H](C)C[C@H](C)/C=C/C=C/C=C/1C [EVEROLIMUS] | 0.4984
C[C@H](/C=C/[C@H](C)C(C)(C)O)[C@H]1CC[C@H]2/C(=C/C=C3C[C@@H](O)C[C@H](O)C3)CCC[C@]12C [PARICALCITOL] | 0.5764
CC1(C)S[C@@H]2[C@H](NC(=O)COc3ccccc3)C(=O)N2[C@H]1C(=O)O [PENICILLIN V] | 0.002553
OC(CCN1CCCCC1)(c1ccccc1)c1ccccc1 [PRIDINOL] | 0.1349
CC(C)OC(=O)[C@H](C)N[P@](=O)(OC[C@H]1O[C@@H](n2ccc(=O)[nH]c2=O)[C@](C)(F)[C@@H]1O)Oc1ccccc1 [SOFOSBUVIR] | 0.2045
CNC(=O)c1cccc(NC(=O)N2CCC(Oc3ccccc3Cl)CC2)c1 | 0.1005
O=c1ncnc2n([C@H]3O[C@@H](CO)[C@H](O)[C@@H]3O)[nH]cc1-2 [ALLOPURINOL RIBOSIDE] | 0.1953
CCCCc1nc(Cl)c(C(=O)O)n1Cc1ccc(-c2ccccc2-c2nn[nH]n2)cc1 [CARBOXYLIC ACID METABOLITE] | 0.01747
O=C(O)c1ccc(NC(=O)[C@H](Cc2ccc(O)cc2)NC(=O)c2ccccc2)cc1 [BENTIROMIDE] | 0.2686
CCOC(=O)[C@H]1O[C@@H]1C(=O)N[C@@H](CC(C)C)C(=O)NCCC(C)C [ALOXISTATIN] | 0.7896

Structure (SMILES) | Hit score
C=CC[C@@H]1/C=C(\C)C[C@H](C)C[C@H](OC)[C@H]2O[C@@](O)(C(=O)C(=O)N3CCCC[C@H]3C(=O)O[C@H](/C(C)=C/[C@@H]3CC[C@@H](O)[C@H](OC)C3)[C@H](C)[C@@H](O)CC1=O)[C@H](C)C[C@@H]2OC [TACROLIMUS ANHYDROUS] | 0.3285
COc1cc(N2CCC(N3CCN(C)CC3)CC2)ccc1Nc1ncc(Cl)c(Nc2ccccc2P(C)(C)=O)n1 [BRIGATINIB] | 0.1463
CO[C@H]1C[C@@H]2CC[C@@H](C)[C@@](O)(O2)C(=O)C(=O)N2CCCC[C@H]2C(=O)O[C@H]([C@H](C)C[C@@H]2CC[C@@H](OC(=O)C(C)(CO)CO)[C@H](OC)C2)CC(=O)[C@H](C)/C=C(\C)[C@@H](O)[C@@H](OC)C(=O)[C@H](C)C[C@H](C)/C=C/C=C/C=C/1C [TEMSIROLIMUS] | 0.4599
CCC(=O)NC[C@@H]1C[C@H]1c1cccc2c1CCO2 [TASIMELTEON] | 0.1536
CC(C)NC[C@H](O)COc1ccc(CCOCC2CC2)cc1 [LEVOBETAXOLOL] | 0.4949
CCCCc1cc2ccccc2c(OCCN(C)C)n1 [DIMETHISOQUIN] | 0.1395
O=C1NC(c2ccccc2)(c2ccccc2)C(=O)N1COP(=O)(O)O [FOSPHENYTOIN] | -0.01075
C[C@]12CC[C@@H]3c4ccc(O)cc4CC[C@H]3[C@@H]1CC[C@@H]2OC(=O)CCC1CCCC1 [ESTRADIOL CYPIONATE] | 0.1681
C[C@]12C=CC(=O)N[C@@H]1CC[C@@H]1[C@@H]2CC[C@]2(C)[C@@H](C(=O)Nc3cc(C(F)(F)F)ccc3C(F)(F)F)CC[C@@H]12 [DUTASTERIDE] | 0.3162
CC(=O)O[C@H]1C[C@@H]2CC[C@@H]3[C@H](CC[C@@]4(C)[C@H]3C[C@H]([N+]3(C)CCCCC3)[C@@H]4OC(C)=O)[C@@]2(C)C[C@@H]1[N+]1(C)CCCCC1 [PANCURONIUM] | 0.09762
CC(C)/N=c1\cc2n(-c3ccc(Cl)cc3)c3ccccc3nc-2cc1Nc1ccc(Cl)cc1 [CLOFAZIMINE] | 0.5936
COC(=O)N[C@H](C(=O)N1CCC[C@H]1c1ncc(-c2ccc(-c3ccc(-c4cnc([C@@H]5CCCN5C(=O)[C@@H](NC(=O)OC)C(C)C)[nH]4)cc3)cc2)[nH]1)C(C)C | -0.06011
CC(=O)[C@@]1(O)CC[C@H]2[C@@H]3CCC4=CC(=O)CCC4=C3[C@@H](c3ccc(N(C)C)cc3)C[C@@]21C [ULIPRISTAL] | 0.1448
CC(C)CN(C[C@@H](O)[C@H](Cc1ccccc1)NC(=O)O[C@H]1CO[C@H]2OCC[C@H]21)S(=O)(=O)c1ccc(N)cc1 | 0.38
C[C@H](CCC(=O)O)[C@H]1CC[C@H]2[C@@H]3[C@@H](O)C[C@@H]4C[C@H](O)CC[C@]4(C)[C@H]3CC[C@]12C [URSODIOL] | 0.2784
Brc1ccc(NC2C3CC4CC(C3)CC2C4)cc1 (centres undefined) | 0.3495
Cc1nc2ccccc2n1Cc1ccc(Cl)cc1 [CHLORMIDAZOLE] | -0.04269
